A selection: hits, their analogues and other compounds. The true share with any hit is near 6.2%.
NR3A LBD binder: modulators (binders) of human NR3A ligand-binding domain; Tm shift relative to glycine control, % at 25 µM; AID 1259313; NR3A LBD differential scanning fluorimetry, Tm shift; 0% = protein alone, 100% = glycine-bound protein; hit rate 2.5% among 340,000;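 active = melting temperature shift of at least 10% of the positive control shift, at one fixed dose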
Cardio protect: modulators protecting cardiomyocytes from myocardial damage | hit rate 0.63% among 360,000 | H9c2 cardiomyocytes, H2O2 injury protection, ATPLite, 2 h | protection from H2O2 cell death, % at 20 µM | AID 588492;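 active = compounds giving at least 50% protection of heart cells from peroxide-induced death in the single-dose screen, raw or plate-pattern-corrected value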;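 also: 0% = DMSO wells with peroxide and 100% = DMSO wells without peroxide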
NTR1 agonist: agonists of human neurotensin receptor NTR1 | activation, % at 20 µM | AID 493036 | P30989 | NTR1-U2OS beta-arrestin-GFP spot imaging, agonist mode | hit rate 0.17% among 330,000;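 active = activation at or above 40% of the spot to cytoplasm intensity ratio, with at least 20 cells analyzed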;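 also: 0% = DMSO without peptide and 100% = 100 nM NTR1 peptide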
AHR activator: human AHR activation | P35869 | AHR-responsive luciferase reporter cells, luminescence | activation, % at 5 µM | hit rate 2.5% among 320,000 | AID 2796; in the data active = activation above about 47%;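 also: 0% = vehicle wells and 100% = reference agonist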
AI-2 QS mod: modulates the Vibrio harveyi AI-2 quorum sensing system; Vibrio harveyi JMH597 AI-2 luminescence/OD600 ratio, 9 h; hits give low values; strain lacks LuxN and CqsS sensors; 0 = neutral-control median; activity change, % at 7.5 µM; hit rate 0.4% among 300,000; in the data active = activity change below about -75%, passing the limit was not always enough;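 also: luminescence divided by OD600 gain over 9 h not by final OD600 alone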
SUMO Mot1 rescue: blocks SUMOylation pathway, rescuing yeast Mot1-301 growth. AID 2716. S. cerevisiae Mot1-301 growth rescue, ATP luminescence, 38.5C; percent above DMSO median, 100 means doubled. hit rate 1% among 320,000. growth rescue, % at 18.8 µM;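 active = every valid replicate shows activation above 250% relative to neutral control wells; inactive = the rest, any valid replicate at or below 250%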;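 also: OY570 slx delta 5 strain wells were the positive control but not used for scaling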
The depositor's hits bear a star; · = no result shown.

SMILES	NR3A LBD binder	Cardio protect	NTR1 agonist	AHR activator	AI-2 QS mod	SUMO Mot1 rescue
CCOc1cccc2sc(NC(=O)CC)nc12	1.3	-1.3	0.1	28.9	-8.3	-4.2
Cc1oc2c(cc(NS(=O)(=O)c3ccc4c5c(cccc35)C(=O)N4)c3ccccc32)c1C(=O)OC(C)C	9.7	7.6	1.8	73.6*	43.5	-6.6
COc1cc(C(=O)Nc2ccc3c(c2)CCCN3C(=O)c2ccco2)c([N+](=O)[O-])cc1OC	0.4	-1.7	1.2	1.6	17.8	-8.9
COc1ccc(NC(=O)c2ccco2)cc1NC(=O)c1ccccc1[N+](=O)[O-]	-1.1	2.7	-0.3	2.1	12.9	-8.2
Nc1cc(S(=O)(=O)Nc2ccc(Br)cc2)ccc1Cl	3.6	-14.1	4.0	-0.2	-76.0*	·
CCOC(=O)N1CCC(N2C(=O)c3ccc(C(=O)O)cc3C2=O)CC1	5.5	-2.4	1.0	-4.0	33.0	-13.7
O=C(c1ccccc1)c1c[nH]c(C(=O)NNc2ccccc2)c1	0.8	-17.8	-0.7	-0.7	6.5	404.2*
COc1cccc(S(=O)(=O)N2CCN(Cc3ccc4c(c3)OCO4)CC2)c1	14.4*	-3.5	0.7	5.3	22.3	-1.0
CCOC(=O)c1ccc(NC(=S)N2CCSC2c2ccc(OC)cc2)cc1 (stereo not given)	8.4	-5.6	8.9	-1.1	36.4	11.0
COc1ccc(NC(=O)COc2ccc(-n3cnnn3)cc2)cc1OC	11.5*	-9.4	0.5	·	·	·
CCOC(=O)c1ccccc1NC(=O)c1ccc2c(=O)n3c(nc2c1)CCCCC3	-0.9	51.2*	6.0	-3.2	12.3	-9.1
O=C(c1cc(COc2ccc(F)c(F)c2)on1)N1CCN(C/C=C/c2ccccc2)CC1	-5.5	-6.6	2.7	·	-42.3	·
O=C(Nc1ccc(Cl)cc1)Nc1ccccc1Sc1ncc([N+](=O)[O-])s1	12.8*	-12.6	5.3	66.2*	40.9	-9.3
Cc1ccc(/C=N/NC(=O)c2c[nH]c3ccccc23)s1	35.0*	20.8	0.9	50.5*	33.3	14.7
O=C(Nc1cccc(NC(=O)c2ccccc2Cl)c1)c1ccc([N+](=O)[O-])o1	-3.0	-10.6	1.7	-6.0	-191.5*	-33.2
Cc1ccccc1OCC(=O)Nc1ccc2[nH]ncc2c1	-5.0	-1.7	-0.5	8.3	25.1	-11.4
Cc1ccc(C(=O)CC(SCC(=O)O)c2ccc([N+](=O)[O-])cc2)cc1 (stereo not given)	0.3	-3.4	1.2	3.6	8.2	27.4
Cc1cccc(/C(N)=N/OC(=O)c2ccc(Br)o2)c1	-6.1	-12.8	2.4	71.0*	14.2	-4.9
COc1ccc(CCNC(=O)Cc2ccsc2)cc1	-0.6	7.2	-0.6	-3.3	32.7	9.2
Oc1ccc2ccccc2c1C=NCc1ccccc1	-0.9	47.8	3.4	55.6*	3.4	4.4
CCCCn1c(N)c(N(CCOC)C(=O)CSc2nnc(C)n2-c2ccc(OC)cc2)c(=O)[nH]c1=O	0.4	0.0	1.3	6.2	11.0	-2.2
COc1ccc(NC(=O)c2cnn3c(C(F)(F)F)cc(-c4ccco4)nc23)cc1OC	0.3	46.0	1.9	29.3	17.0	-6.2
O=C(Cn1c(=O)c2cccn2c2ccc(F)cc21)NCCCN1CCN(c2ccccc2F)CC1	13.4*	2.2	0.5	5.4	7.9	-5.7
CCCCOc1ccc(C(=O)N/N=C/c2cn[nH]c2-c2ccc(OC)c(OC)c2)cc1	-11.6	4.5	6.4	8.5	-0.7	28.5
CC(C)(CO)NC(=O)c1ccc2nc(Cc3cccc(Cl)c3)oc2c1	-3.2	2.9	-0.2	6.9	24.6	-18.4
SMILES	NR3A LBD binder	Cardio protect	NTR1 agonist	AHR activator	AI-2 QS mod	SUMO Mot1 rescue
C[C@H](CO)N1C[C@H](C)[C@@H](CN(C)S(=O)(=O)c2cccs2)Oc2ccc(NC(=O)Nc3ccccc3)cc2C1=O	-5.5	67.5*	0.5	-0.5	·	-8.6
CC(=O)n1cc([C@@H]2C=C(C(=O)Nc3ccccc3)O[C@H](OCc3ccc(CO)cc3)C2)c2ccccc21	-3.5	8.3	3.0	21.5	-5.2	-3.3
Cc1cccc(NC(=O)c2ccc(S(=O)(=O)NCc3cccnc3)cc2)c1	1.1	4.6	-0.3	9.1	13.7	-2.0
Cc1nn(-c2ccccc2)cc1C(c1c(N)[nH]c(=S)[nH]c1=O)c1c(N)[nH]c(=S)[nH]c1=O	15.9*	-0.2	1.1	0.6	17.9	0.8
Cc1cc(NC(=O)Nc2ccc(Cl)cc2)n(C)n1	1.7	-1.8	0.0	4.4	11.5	5.6
Cc1onc(-c2ccccc2)c1-c1nnc(COC(=O)c2ccc(F)cc2)o1	·	-3.9	·	·	·	·
